# High-throughput results: PubChem, National Center for Advancing Translational Sciences (NCATS)
# Only some compounds are listed: those with a hit (about 20% of all), similar ones and a draw of the others.
# CHX counter: counter-screen hit for Shiga toxin inhibitors, cycloheximide. cell reporter, cycloheximide protein synthesis inhibition counterscreen. max response, %. 12% of 300,000 active; in the data active = max response mostly above about 13%, no sharp cut-off; inactive = mostly below about 14%; also: read at 38.3 µM for the half of the compounds with a filed dose; 0% is about no effect
# Pf growth 48h: inhibits P. falciparum growth in the first generation, 48 h; AID 504832; Potency, µM (titrated, usually from 28.7 µM), for inactives: at the highest dose activity change, negative = inhibition, usual class: inhibitors; 5.9% of 310,000 active; P. falciparum luciferase growth in erythrocytes, 48 h; also: potency is read from the fitted curve at half-maximal effect; % is scaled to controls: 0 for no effect and ±100 for the full control effect
#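 Luciferase-expressing parasites in RBCs, 2% Hct / 0.1% parasitemia final; RPMI 1640 + 0.5% Albumax; 37 C, 5% CO2, one generation; luminescence read-out, lower signal = inhibition.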
# Shiga toxin inh: inhibitors of Shiga toxin in Vero cells. Vero cells, Shiga toxin protein synthesis inhibition reporter. 9.2% of 290,000 active. inhibition, % at 38.7 µM; in the data active = inhibition mostly above about 28%, no sharp cut-off; inactive = mostly below about 43%; also: 0% is about no effect
# Pf growth 96h: P. falciparum growth inhibition at 96 hour, primary screen for plastid delayed-death inhibitors. P. falciparum luciferase reporter growth, 96 h. Potency, µM (highest dose often 28.7 µM), for the others: at the top dose activity change, negative = inhibition, most hits filed as inhibitors. 6.9% of 320,000 active. AID 504834; also: potency is read from the fitted curve at half-maximal effect; % is scaled to controls: 0 for no effect and ±100 for the full control effect
#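 Compounds incubated with erythrocytes infected by luciferase-expressing P. falciparum (2% hematocrit, 0.05% parasitemia final) for 96 hours, 37 C in 5% CO2. Growth inhibition scored as decreased luciferase luminescence.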
# HCMV antiviral: human cytomegalovirus inhibition; HFF cells, HCMV-luciferase reporter, 72 h; stronger effect = lower value; activity change, negative = inhibition, % at 57.5 µM; 4.5% of 410,000 active; in the data active = activity change below about -60%; inconclusive = no clear call, values can overlap the other calls; inactive = above about -39%; also: % is scaled to controls: 0 for no effect and ±100 for the full control effect
#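 Compounds were evaluated in HFFs infected with an HCMV luciferase reporter virus (MOI 1 PFU/cell). Luciferase in lysates collected 72 h post infection served as the replication measure.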
# An asterisk follows results filed as active; ? = inconclusive; . = not tested or not shown; [ ] = dose if it differs, or a comment. Unless noted, calls follow the shape of the dose curve; as a rule, active = well fitted inhibition curve with a large enough effect; inconclusive = small, poorly fitted or top-dose-only effect, or another doubt; inactive = no such curve, though single readings can be large or run the other way.
SMILES,CHX counter,Pf growth 48h,Shiga toxin inh,Pf growth 96h,HCMV antiviral
CCCC(C(=O)NCc1ccco1)N(C(=O)CNS(=O)(=O)c1ccccc1)c1ccccc1OC (stereo unspecified),1,10µM*,35,?,-19
CC(=O)c1sc(Nc2ccccc2)nc1C,.,.,.,.,73
N#CC1=C(Nc2ccccc2Cl)SC(c2ccccc2O)NC1=O (stereo unspecified),-4,?,5,-7%,?
COc1ccccc1OCCCCn1ncc2ccc(OC)c(OC)c2c1=O,-1,4%[0.00184 µM],-7,-13%,21
COc1ccc(-c2cnc3c(NC(C)=O)cc(-c4cccc(C(=O)N(C)C)c4)cn23)cc1OC,.,.,.,.,-37
O=C(NCc1ccccc1)c1ccco1,-2,0%,4,?,32
Cc1oc(-c2cccc(C(F)(F)F)c2)nc1CN1CCC[C@H]1CO,4,-3%,6,-2%,12
CCOc1ccc(N2C(=O)c3cccnc3C2Nc2ccc(C)cc2)cc1 (stereo unspecified),12,9.3µM*,-11,1.7µM*,-21
CCN1C(=O)C(CC(=O)Nc2ccc(F)cc2)N(CCCN2CCN(c3ccc(F)cc3)CC2)C1=S (stereo unspecified),-6,?,-8,?,14
O=C(N/N=C/c1cccs1)c1cnccn1,13,14%,32*,43%,19
CN(CCc1ccccc1)Cc1ccccc1[N+](=O)[O-],17*,.,42,59%,-18
Cn1c(=O)[nH]c(=O)c2c1nc(Br)n2C/C=N/Nc1ccccc1,9,-10%,-6,-4%,28
CC1CCC/C(=N\Nc2ccc(Cl)c(C(=O)O)c2)C1 (stereo unspecified),165*,157%,60*,228%,44
CN(C)c1nccc(N(Cc2ccccc2)Cc2ccccc2)c1C#N,36*,?,94*,75%,39
Cc1cc2c(cc3c(SCC(=O)Nc4cccc(Cl)c4C)nnc(C)n32)o1,.,.,.,.,2
O=C(c1cc(-c2ccc(Cl)c(Cl)c2)on1)N1CCCCCC1,20*,245%,36*,266%,1
CN(C)S(=O)(=O)c1cccc(CNCC2COc3ccccc3O2)c1 (stereo unspecified),-1,.,-3,-7%,-9
COc1ccc(-c2ccc3c(c2)[C@@H]2C[C@H](N(C)C(=O)Nc4ccccc4)[C@H]([C@H](C)O)C(=O)N2CC3)cc1,.,.,.,.,-5
COc1ccc2[nH]c(C(=O)Nc3ccc(C)c(F)c3)cc2c1,36*,29%,69*,39%,25
CCCCOc1ccc(CSC2=NCCN2)cc1[N+](=O)[O-],1,?,15,13µM*,-5
NS(=O)(=O)c1cc(-c2nn[nH]n2)c(NCc2cccs2)cc1Cl,.,-10%,.,12µM*,.
O=C(CSc1nnc(Nc2ccccc2F)s1)c1cc2ccccc2o1,2,24%,15,9%,63
Cc1ccc(C(=O)NCC(=O)Nc2ccc3c(c2)OCCO3)cc1,.,15%,.,50%,30
Cc1ccc(C)c(NC(=O)CSc2nnc(C)n3c2cc2occc23)c1,.,.,.,.,-11
O=C(NC(=S)Nc1nc(-c2cccc3ccccc23)cs1)c1cc2ccccc2o1,-1,11%,-3,-19%,52
SMILES,CHX counter,Pf growth 48h,Shiga toxin inh,Pf growth 96h,HCMV antiviral
O=C(Nc1ccc(S(=O)(=O)N2CCOCC2)cc1)c1ccc([N+](=O)[O-])o1,19*,10µM*,61*,?,-99*
CCc1ccccc1N(CC(=O)N1CCCCCC1)S(C)(=O)=O,-1,-11%,-12,-43%,6
Cc1ccc(S(=O)(=O)NCC(=O)N(CC(=O)NCC2CCCO2)Cc2ccccc2)cc1 (stereo unspecified),-2,6%,41,-27%[5.75 µM],-21
CNc1nc(C)c(C(=O)OCc2ccccc2)s1,29*,62%,93*,0%,70
CC(NC(=O)C1CCCC1)c1ccccc1 (stereo unspecified),.,.,.,.,-12
O=C(O)CCn1c(SCCc2ccccc2)nc2ccccc21,.,.,.,.,-5
Nc1nc(N2CCOCC2)n[nH]1,-1,-21%,23,-6%,?
CCC(C)NC(=O)COc1ccc(S(=O)(=O)N2CCOCC2)cc1 (stereo unspecified),8,-9%,2,37%,-11
O=C(N/C(=C\c1ccccc1)C(=O)N1CCOCC1)c1cccc(Br)c1,7,?,-10,7.4µM*,4
COc1cc(-c2ccc3oc(-c4ccsc4)cc3c2)cc(OC)c1OC,.,.,.,.,-18
O=c1[nH]n(Cc2ccccc2)c(=O)c2ccccc12,26*,46%,4,100%,111
Cc1ccc(CN2CCN(/N=C/c3ccc(C)s3)CC2)cc1,-3,19%,-14,?,-7
COCCN(C(=O)Cc1cccs1)C(C(=O)NCc1ccc(OC)cc1)c1ccccc1 (stereo unspecified),5,?,-5,?,-31
Oc1ccccc1C1CCCCC1c1ccccc1 (stereo unspecified),2,7.4µM*,-9,?,-68*
COc1ccc(CC(C(=O)Nc2cccc(F)c2)c2nn[nH]n2)c(OC)c1 (stereo unspecified),17*,13%,38,.,-8
Cc1cccc(NS(=O)(=O)c2cc3c4c(c2)CC(=O)N4CCC3)c1C,-1,?,5,75%,-27
CCOC(=O)N1CCC(NC(=O)C2CCN(c3nc(-c4ccc(OC)cc4)no3)CC2)CC1,2,?,-4,84%,-65*
CCOC(=O)Cc1c(C)c2ccc(N(CC)CC)cc2oc1=O,19*,3.7µM*,100*,-14%,16
COc1cc(/C=N/NC(=O)Cc2ccc(Br)cc2)cc(OC)c1O,-5,0%,-17,12µM*,-18
CCc1ccccc1NC(=O)c1cc(-c2ccc(F)cc2)on1,21,21%,33,0%,-39
CCOC(=O)c1c(NC(=O)C2c3ccccc3Oc3ccccc32)sc(C)c1CC,.,.,.,.,16
CCCCOCCCNC(=O)COc1ccccc1,-2,13%,-8,5%,-2
O=C1/C(=C\c2ccc(O)cc2)SC(=S)N1/N=C/c1ccc(O)cc1,12*,0%,26,-8%,-29
O=C(c1cc(COc2cccc3cnccc23)on1)N1CCCC(CCCO)C1 (stereo unspecified),-2,40%,-18,5%,-86*
CCN(CC)c1ccc(CNc2nc3ccccc3n2CCN2CCCCC2)cc1,2,?,28,6%,-99*
CC1=C(C(=O)N2CCOCC2)C(c2ccc(C)cc2)NC(=S)N1 (stereo unspecified),-3,20%,-16,-23%,-37
